B2AR arrestin ag = agonists recruiting beta-arrestin to human beta2-adrenergic receptor. P07550. HTLA Tango cells, beta-arrestin recruitment, luciferase luminescence, 18 h. Potency, µM (highest dose often 46.1 µM), usual class: activators. 44,000 tested, under 10 active. AID 1347077;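 note: potency is the fitted concentration of half-maximal effect; 0% = DMSO and full agonism = EC100 isoproterenol or metaproterenol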
Target sequence (P07550 whole entry, looked up): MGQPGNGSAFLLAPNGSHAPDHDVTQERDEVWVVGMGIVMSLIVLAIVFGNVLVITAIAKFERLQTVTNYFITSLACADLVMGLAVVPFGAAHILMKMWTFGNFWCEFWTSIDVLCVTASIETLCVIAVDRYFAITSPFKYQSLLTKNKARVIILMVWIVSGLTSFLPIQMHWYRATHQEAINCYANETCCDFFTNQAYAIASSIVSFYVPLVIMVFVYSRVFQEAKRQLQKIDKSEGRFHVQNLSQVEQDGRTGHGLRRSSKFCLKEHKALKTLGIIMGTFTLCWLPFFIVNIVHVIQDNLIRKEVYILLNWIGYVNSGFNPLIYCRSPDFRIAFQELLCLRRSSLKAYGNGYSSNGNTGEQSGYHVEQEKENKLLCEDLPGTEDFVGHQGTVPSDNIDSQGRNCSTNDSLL
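Tango cells expressing recombinant beta2-AR and beta-arrestin were treated with compounds (up to 46 microM titration) in DMEM with 1% FBS for 18 hr at 37 degrees C. Beta-arrestin recruitment drove tTA-dependent luciferase, read by luminescence; curves were fitted and classed.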
GALK inhibitor = inhibitors of human galactokinase (GALK) | 44,000 tested, under 10 active | recombinant GALK, Kinase-Glo ATP luminescence, 1 h | Potency, µM (top dose mostly 57.5 µM), for inactives: top-dose activity, negative = inhibition, actives largely listed as inhibitors | P51570 | AID 1347072;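 note: plate controls were full GALK reaction for no effect and reaction lacking GALK for full effect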
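Reactions with and without enzyme served as controls. GALK at 5 nM phosphorylates 100 uM galactose using 35 uM ATP (HEPES pH 8.0, Mg2+) for 1 h at RT, with luminescence read 10 min after adding Kinase-Glo Plus.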
HTT promoter inh = inhibitors of huntingtin promoter activity; HEK293 HTT promoter firefly luciferase reporter, 24 h; Potency, µM (series often up to 57.5 µM), for inactives: at the highest dose activity change, negative = inhibition, hits mostly inhibitors; hit rate 0.93% among 48,000; AID 1508623; note: potency is the fitted concentration of half-maximal effect; nearly all actives have a fitted effect of over 50% in size
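Luminescence was read after Dual-Glo reagent and a 10 min room-temperature incubation. Values were normalized to vehicle (0% activity) and zero RLU (-100% activity). Reporter HEK293 cells had been exposed to compounds (up to 57.5 uM final) for 24 h.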
GPR32 ag = GPR32 (DRV1) agonism, beta-arrestin recruitment; O75388; CHO-K1 GPR32 beta-arrestin PathHunter luminescence, 90 min; zero percent set by DMSO-only wells; activation, % at 76.9 µM; hit rate 2.5% among 48,000; AID 1346428;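 active = activation of at least 60% and not above a set upper limit, about 1 call in 100 departs from these limits; inconclusive = activation of 40% to 60%, or above that upper limit; inactive = activation under 40%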; note: 0% is about no effect
Target sequence (O75388 whole entry, looked up): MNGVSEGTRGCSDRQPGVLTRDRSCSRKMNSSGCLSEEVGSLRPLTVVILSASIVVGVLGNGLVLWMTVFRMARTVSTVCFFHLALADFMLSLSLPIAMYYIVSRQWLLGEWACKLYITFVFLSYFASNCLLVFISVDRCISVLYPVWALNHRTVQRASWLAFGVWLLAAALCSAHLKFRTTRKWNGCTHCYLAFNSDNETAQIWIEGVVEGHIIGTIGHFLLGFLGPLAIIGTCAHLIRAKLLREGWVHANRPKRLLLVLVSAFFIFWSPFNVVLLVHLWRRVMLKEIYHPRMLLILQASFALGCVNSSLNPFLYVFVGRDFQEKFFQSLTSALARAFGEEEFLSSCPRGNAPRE
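Luminescent readout of beta-Gal complementation quantifies ligand-induced beta-arrestin association with GPR32 in CHO-K1 cells; 90 min compound incubation at 37 °C, detection 1 h at room temperature.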
HTT-AS act = HTT-AS promoter activation. HEK293 HTT-AS promoter firefly luciferase reporter, 24 h; response scale: percent change from vehicle, -100% = no light. Potency, µM (series often up to 57.5 µM), inactives show top-dose activity change, positive = activation, most hits filed as activators. hit rate 0.24% among 48,000; note: potency is the fitted concentration of half-maximal effect; nearly all actives have a fitted effect of over 55% in size
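Firefly luciferase readout (Dual-Glo, 10 min RT) after 24 h, 37 °C compound exposure (final up to 57.5 uM) of HEK293 reporter cells cultured 24 h beforehand; PTC124 at 50 uM final as control inhibitor; activity scaled vehicle 0%, zero RLU -100%.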
TSG101-PTAP inh = blocks PTAP binding to human TSG101, validation; Q99816; Fluorescence polarization, FITC-PTAP peptide/Tsg101, 20 min; Potency, µM (highest dose often 115 µM), usual class: inhibitors; 44,000 tested, under 10 active; AID 1347069; note: potency is the fitted concentration of half-maximal effect; 0% is about no effect
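Read-out is FITC fluorescence polarization. Compounds were added to Tsg101 binding domain (10 uM final), then FITC-PTAP peptide (50 nM final), 20 min at r.t. Total S+P intensity flags fluorescent compounds.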
Numbers without * were called inactive; i = inactive; ? = inconclusive; . = not tested or not shown; [ ] = dose if it differs, or a comment. The list is not random: actives were taken first. Their share in the collection is about 3.7%. Unless noted, calls come from the whole dose curve; as a rule, active = well fitted curve in the direction sought with a large enough effect; inconclusive = small, poorly fitted or top-dose-only effect, or another doubt; inactive = no such curve, though single readings can be large; an effect the other way counts as inactive or inconclusive.

SMILES	B2AR arrestin ag	GALK inhibitor	HTT promoter inh	GPR32 ag	HTT-AS act	TSG101-PTAP inh
CCOC(=O)c1c(NC(=O)COc2ccc(OC)cc2)sc(C(=O)N(CC)CC)c1C	i	0.4%	11.2µM*	-23.6	-58.1%	i
Cn1ccc2c(OCC(=O)Nc3ccc(OC(F)(F)F)cc3)cccc2c1=O	i	-3.0%	20µM*	35.6	-76.3%	i
Fc1ccc(CNc2ncnc3ccc(F)cc23)cc1	.	.	-33.9%	.	-91.6%	.
Cc1c(Cl)cccc1Nc1nn2c(=O)c3ccc(C(=O)NCCc4ccccc4)cc3nc2s1	i	0.2%	-12.8%	3.6	-5.0%	i
COc1cc(NC(=O)c2cc(-c3cccc(OC)c3)n[nH]2)cc(OC)c1	i	-1.8%	2.4%	81.5*	?	i
COc1ccccc1CNC(=O)c1ccc2nc(N3CCCCC3)sc2c1	i	4.3%	?	6.2	-28.5%	i
CCN(CC)c1ccc(NS(=O)(=O)c2ccc(-c3coc(C)n3)cc2)c(C)c1	i	-0.1%	?	68.4*	-30.5%	i
Nc1ncnc2c1c(-c1cnc3[nH]ccc3c1)nn2C1CCCC1	.	.	?	.	-37.7%	.
Cc1nc(-c2ccc(S(=O)(=O)Nc3ccc(C)c(N(C)C)c3)cc2)co1	i	1.8%	?	43.7	-47.4%	i
Nc1ccc(C(=O)c2cc3c(ccc4ccccc43)[nH]2)cc1	.	.	-17.2%	.	-25.7%	.
NC(=O)c1ncn([C@@H]2O[C@H](CO)[C@@H](O)[C@@H]2O)c1N	.	.	12.8%	.	1.2%	.
O=S(=O)(Nc1ccc(Cl)cc1)c1ccc(NS(=O)(=O)c2ccc3c(c2)OCCO3)cc1	i	0.9%	?	23.9	-20.8%	i
Cc1cccc(CCNC(=O)c2cc3ccccn3n2)c1	i	1.8%	.	101.4*	.	i
C[C@H]1C[C@H](O)c2ccsc2S1(=O)=O	.	.	-0.2%	-8.2	0.4%	.
CC(C)[C@H](O)C(=O)N[C@@H](C)C(=O)N[C@@H]1C(=O)N(C)CCc2ccccc21	.	.	-12.9%	.	-2.2%	.
Cc1cccc(N2CCN(C(=O)c3ccc4nc(N5CCC(C)CC5)sc4c3)CC2)c1C	i	1.6%	2.51µM*	-1.0	-74.7%	i
COc1cc(NC(=O)c2ccc(-c3ccc(Cl)cc3)o2)cc(OC)c1	.	.	?	.	-5.8%	.
COC(=O)c1ccccc1NS(=O)(=O)c1cc2c3c(c1)CC(=O)N3CCC2	i	-8.4%	-21.5%	-7.9	-7.0%	i
CCOC(=O)c1c(NC(=O)COc2ccc(Br)cc2)sc(C(C)=O)c1C	i	-0.4%	-21.2%	-6.4	5.9%	i
CS(=O)(=O)Nc1ccc(-c2nc3ccccc3s2)cc1	i	0.2%	0.0%	100.3*	?	i
CC1(C)C(N(O)C(=O)Nc2ccc(Cl)cc2)N(c2ccc(Cl)cc2)C(=O)N1CC(=O)NN=CC=Cc1ccc([N+](=O)[O-])o1 (stereo not drawn)	.	.	?	.	-31.8%	.
Cc1ccc(C)c(Nc2nn3c(=O)c4ccc(C(=O)NCCC5=CCCCC5)cc4nc3s2)c1	i	-4.0%	-10.2%	48.2	-20.7%	i
CCOC(=O)c1ccc(NC(=O)COc2cccc3c(=O)n(C)ccc23)cc1	i	-0.3%	?	68.7*	-45.2%	i
CC[C@H]1OC(=O)[C@H](C)[C@@H](O[C@H]2C[C@@](C)(OC)[C@@H](O)[C@H](C)O2)[C@H](C)[C@@H](O[C@@H]2O[C@H](C)C[C@H](N(C)C)[C@@H]2O)[C@](C)(O)C[C@@H](C)CN(C)[C@H](C)[C@@H](O)[C@]1(C)O	.	.	-2.5%	.	-7.8%	.
COc1ccc(-c2nc3scc(CCNC(=O)c4cccc(Br)c4)n3n2)cc1	i	4.0%	-17.8%[11.5 µM]	71.2*	-12.3%	i
SMILES	B2AR arrestin ag	GALK inhibitor	HTT promoter inh	GPR32 ag	HTT-AS act	TSG101-PTAP inh
Cc1ccc(NC(=O)CSc2nc3ccc(NC(=O)CCc4ccccc4)cc3s2)cc1	i	7.6%	-4.6%	65.9*	-3.3%	i
COc1ccc(-c2cn3nc(SCC(=O)Nc4ccccc4F)ccc3n2)cc1	i	0.7%	3.98µM*	-12.5	-91.8%	i
CC1CCN(c2nc3ccc(C(=O)NCc4ccccc4Cl)cc3s2)CC1	i	-1.3%	0.282µM*	16.2	-80.6%	i
COc1ccc2oc(=O)c(-c3nc4ccc(C)cc4[nH]3)cc2c1	i	-5.4%	21.9%	3.5	7.8%	i
O=C(NCc1cccc(Cl)c1)c1ccc2nc(N3CCCCC3)sc2c1	i	-3.4%	?	-9.5	-38.0%	i
CCC(C(=O)Nc1c(C)cc(C)cc1C)n1c(=O)c(-c2ccccc2NC(C)=O)nc2ccccc21 (stereo not drawn)	i	1.4%	-9.5%	-0.5	-7.4%	i
O=C1CCSc2ccc(S(=O)(=O)Nc3ccc(Cl)c(C(F)(F)F)c3)cc2N1	i	1.4%	-17.5%	70.9*	-16.3%	i
COc1ccc(C(=O)NCC(c2ccc3c(c2)OCO3)N2CCN(c3ccc(F)cc3)CC2)cc1 (stereo not drawn)	i	-4.7%	?	-28.3	-35.6%	i
CSc1ccc(CNC(=O)C2CCCN(S(=O)(=O)N(C)c3ccc(F)cc3)C2)cc1 (stereo not drawn)	i	-1.2%	22.4µM*	-9.2	-65.1%	i
Cn1cc(C=CC(=O)c2cccc(F)c2)cc1C=CC(=O)NO	.	.	33.1%	.	17.1%	.
Cc1nn(C)c2c1c(-c1ccccc1)cc(=O)n2CC(=O)NC(C)(C)C	i	-2.3%	-23.9%	91.5*	-31.5%	i
COc1ccc(C)cc1NC(=O)Cn1c(=O)cc(C)c2c(C)nn(C)c21	i	-1.0%	2µM*	-4.2	-93.6%	i
CCc1ccc(NC(=O)C(CC)n2c(=O)c(-c3ccccc3NC(C)=O)nc3ccccc32)cc1 (stereo not drawn)	i	1.9%	14.1µM*	-1.1	-35.3%	i
CCN1C[C@H](C)n2c(c(O)c3c(=O)n(Cc4ccc(F)c(Cl)c4)nc(C(=O)NC)c32)C1=O	.	.	0.4%	.	17.6%	.
CCCN1CCCc2cc(CN(CCCN3CCOCC3)C(=O)Nc3ccc(CC)cc3)ccc21	i	1.0%	-16.2%	61.3*	-33.4%	i
